HT1080 IDH1KD tx = toxicity to HT-1080 IDH1 knockdown cells (counter line); Potency, µM (titrated, usually from 46.1 µM), without a hit: at the highest dose activity, negative = toxicity, most hits filed as cytotoxic; 360,000 compounds, 2% hits; HT-1080 IDH1 knockdown viability, ATP luminescence, 48 h;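 further: 0% = DMSO wells and -100% = cell-free medium wells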
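% activity derives from luminescence (CellTiter-Glo), normalised to DMSO and no-cell wells. HT-1080-IDH1KD cells, 750/well, had 48 h compound exposure at 37 °C.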
KB-V1 cytotox = kills drug-selected multidrug resistant KB-V1 cells; 400,000 compounds, 3.4% hits; Potency, µM (doses to about 46.1 µM), most hits filed as cytotoxic; KB-V1 MDR cells viability, CellTiter-Glo, 72 h; further: nearly all actives have a fitted effect of over 60% in size
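KB-V1 MDR subline cells in DMEM (phenol-red free, 10% FBS) exposed to compounds in qHTS concentration series for 72 h at 37 degrees C. Viability read by CellTiter-Glo luminescence; concentration-effect curves fitted after normalization and correction.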
HT1080-NT tox = kills 2HG-producing HT-1080-NT fibrosarcoma cells | 360,000 compounds, 1.6% hits | Potency, µM (doses to about 46.1 µM), for the others: at the highest dose activity, negative = less viability, usual class: cytotoxic | HT-1080-NT fibrosarcoma viability, CellTiter-Glo ATP luminescence, 48 h | AID 686970;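 further: NT is the 2HG producing partner of a matched IDH1 knockdown line; 0% = DMSO-treated cells and -100% = media-only wells without cells; nearly all actives have a fitted effect of over 55% in size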
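HT-1080-NT fibrosarcoma cells (2HG-overproducing), 750 cells/well in RPMI with 5% FBS, dosed after 2 h and incubated 48 h at 37C. CellTiter-Glo luminescence normalized to DMSO and no-cell wells; concentration-response curves fitted and classed.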
TDP1 cell CPT = DT40-hTDP1 cell growth loss with CPT | Potency, µM (series often up to 46.2 µM), for the others: at the highest dose activity change, negative = growth inhibition, most hits filed as inhibitors | 420,000 compounds, 12% hits | chicken DT40 Tdp1-/-;hTDP1 cells + 20 nM CPT, ATP luminescence, 48 h; further: nearly all actives have a fitted effect of over 55% in size
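Cell growth measured by CellTiter-Glo luminescence after a minimum 48 h, 37 C compound exposure with 20 nM CPT in Tdp1-knockout DT40 cells stably expressing hTDP1, seeded 400/well; qHTS titration format.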
KB-3-1 cytotox = kills parental KB-3-1 adenocarcinoma cells | KB-3-1 viability, CellTiter-Glo ATP luminescence, 72 h | 400,000 compounds, 1.4% hits | Potency, µM (titrated, usually from 46.1 µM), most hits filed as cytotoxic; further: nearly all actives have a fitted effect of over 60% in size
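KB-3-1 cells, DMEM (no phenol red) + 10% FBS; compound by pin transfer, 72 h, 37 °C. Readout: CellTiter-Glo luminescence after 10 min. Data normalized, curve-fitted.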
TDP1 cell noCPT = qHTS for Inhibitors of human tyrosyl-DNA phosphodiesterase 1 (TDP1): qHTS in cells in absence of CPT. 420,000 compounds, 15% hits. Potency, µM (highest dose often 46.2 µM), inactives show at the top dose activity change, negative = growth inhibition, hits mostly inhibitors. DT40 Tdp1-/- hTDP1 cells, no CPT, ATP luminescence, 48 h; further: nearly all actives have a fitted effect of over 55% in size
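Chicken DT40 Tdp1-/- cells complemented with human TDP1, screened without camptothecin (DMSO vehicle only), 400 cells/well. Compounds pin-transferred, cells incubated at 37 °C for at least 48 hr. Growth read as ATP-dependent luminescence (CellTiter-Glo, 30 min at RT).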
The depositor's hits bear a star; i = inactive; ? = inconclusive; . = not tested or not shown; [ ] = dose if it differs, or a comment. This is a sample that favours compounds with a hit; in the whole collection about 19% have one here. The call rests on the fitted dose curve; in most records, active means well fitted curve in the direction sought with a large enough effect; inconclusive means small, poorly fitted or top-dose-only effect, or another doubt; inactive means no such curve, though single readings can be large; an effect the other way counts as inactive or inconclusive. Unless noted, on the % scale 0 is the no-effect control and ±100 the full control effect; potency means the concentration at half of the fitted maximal effect.

SMILES	HT1080 IDH1KD tx	KB-V1 cytotox	HT1080-NT tox	TDP1 cell CPT	KB-3-1 cytotox	TDP1 cell noCPT
O=C(NCc1ccco1)c1ccc(-c2ccc(Cl)cc2)o1	-6%	i	1%	-2%	?	-12%
CCCCNc1c(-c2ccc(OC)c(Sc3ccc(OC)cc3)c2)nc2ccccn12	?	?	?	4.1µM*	?	9.2µM*
COc1ccc(NC(=O)c2cc(-c3ccc(C)o3)nc3ccccc23)cc1OC	?	16µM*	?	18µM*	?	16µM*
O=C(NCc1ccc2c(c1)OCO2)c1c(-c2ccccc2)sc2ccccc12	-11%	?	-11%	?	i	?
COc1ccc(Nc2nc3cc(-c4sccc4C)sc3c(=O)n2C)cc1OC	1.3µM*	6.5µM*	?	1.3µM*	5.8µM*	1µM*
Cn1c(SCC(=O)NCC2COc3ccccc3O2)nnc1C(F)(F)F (centres undefined)	0%	.	0%	0%	.	-4%
O=C(/C=C/c1c(F)cccc1Cl)c1ccc(F)cc1	?	i	?	21µM*	i	26µM*
CCC(CN(C)C)Oc1cc(NCc2ccccc2)c2ncn(C(C)C)c2c1 (centres undefined)	-13%	i	-13%	26µM*	i	?
Cc1ccnc(NC(c2ccccc2)c2ccc3cccnc3c2O)c1 (centres undefined)	?	?	?	?	?	21µM*
CCC1CN(C(=O)N2CCC(C(=O)NCCc3ccc(C)cc3)CC2)c2ccccc2O1 (centres undefined)	.	.	.	?	.	21µM*
COc1ccc(C2CC(=O)c3c([nH]c(C(=O)OC(C)C)c3C)C2)cc1OC (centres undefined)	0%	2.6µM*	0%	23µM*	i	21µM*
CCOc1ccccc1C(=O)NCCN1CCC(n2c(=O)[nH]c3ccccc32)CC1	-22%	?	-13%	23µM*	i	29µM*
COc1cc2sc(-c3ccc(S(C)(=O)=O)cc3)c(C(=O)NCc3ccc(C)o3)c2cc1OC	-5%	?	-14%	?	i	13µM*
Cc1ccc(OCCCCn2cnc3ccccc32)c(C)c1	-24%	?	-8%	13µM*	i	8.2µM*
COc1cccc(C2CC(c3cccs3)=NN2C(=O)c2ccco2)c1O (centres undefined)	-24%	i	?	-1%	i	-11%
CC1CN(CCC(=O)NC(c2cccnc2)C(F)(F)F)Cc2cc(Cl)ccc2O1 (centres undefined)	.	.	.	-13%[9.04 µM]	.	?
Cc1ccc2c(C)c(C(=O)N(C)C(C)c3ccon3)oc2c1C (centres undefined)	-14%	?	-12%	?	i	16µM*
N#Cc1c(NC(=O)CSc2nc(N)cc(=O)[nH]2)sc2c1CCCCCC2	-5%	?	-8%	?	?	?
CCCn1ncc(CN2CCC(Cc3cccc(F)c3)(C(=O)OCC)CC2)c1C	-1%	?	-1%	4%	i	?
Cc1nonc1NC(=O)CSc1nc(C2CCCCC2)nc2ccccc12	-14%	i	-18%	29µM*	i	23µM*
CCOc1ccc(NC(=O)C(NS(=O)(=O)c2cccc3nsnc23)c2ccccc2)cc1 (centres undefined)	.	i	.	?	i	?
CN1CCc2c(sc(NC(=O)Cc3ccccc3)c2C(N)=O)C1	13%	i	-1%	15%	i	-2%
CC(C)n1c(=N)c(C(=O)NC2CCCCC2)cc2c(=O)n3ccccc3nc21	.	?	.	2%	i	0%
CCOc1ccc(Br)cc1S(=O)(=O)Nc1ccc(C(=O)Nc2ccccc2OC)cc1	1%	i	-5%	-27%	i	-25%
Cc1cc(/C=C(\C#N)C(=O)Nc2ccccc2F)c(C)[nH]1	6%	i	7%	5%	i	6%
SMILES	HT1080 IDH1KD tx	KB-V1 cytotox	HT1080-NT tox	TDP1 cell CPT	KB-3-1 cytotox	TDP1 cell noCPT
COc1ccc(N2C(=O)[C@@H]3C[C@H]2CN3Cc2cccn2-c2ccc(Cl)cn2)c(C)c1	.	.	.	-1%[9.04 µM]	.	?
O=C(CNC(=O)c1ccc(Cl)cc1Cl)OC1CCCCC1=O (centres undefined)	12%	i	7%	10%	i	12%
CCc1nc(C#N)c(N2CCCCC2)o1	8%	?	4%	-4%	i	0%
O=c1c2c(nc3cc(-c4ccccc4)[nH]n13)CCC2	-2%	i	-1%	5%	i	-5%
OC(COCc1ccc(Cl)cc1)CN1CCN(CC(O)COCc2ccc(Cl)cc2)CC1 (centres undefined)	?	?	?	18µM*	?	15µM*
O=C(/C=C/c1cccc2ccccc12)N1CCOCC1	2%	i	-12%	0%	i	-8%
CC(=O)c1cc2c(cc1NC(=O)CCc1c(C)nc3ncnn3c1C)OCO2	10%	?	3%	-30%	i	-5%
CNC(=O)c1cnc2sc(N3CCC(C)CC3)nn2c1=O	.	i	.	0%	i	-10%
CCOC(=O)c1ccc(NC(=O)CSc2nc3ncccc3[nH]2)cc1	-14%	?	-6%	?	i	21µM*
COc1ccc2cc(CN(CC3CCCO3)S(=O)(=O)c3ccc(C(C)=O)cc3)c(=O)[nH]c2c1 (centres undefined)	19%	i	0%	-27%	i	?
CC(=O)N1CCN(C(c2ccccc2)c2nnnn2C(C)(C)C)CC1 (centres undefined)	29%	i	19%	5%	i	-14%

High-throughput results deposited in PubChem BioAssay by National Center for Advancing Translational Sciences (NCATS).
